Assay outcomes deposited in PubChem by National Center for Advancing Translational Sciences (NCATS).
Cycloheximide cs – Cycloheximide Counterscreen for Small Molecule Inhibitors of Shiga Toxin; AID 2314, 2010; cell reporter, cycloheximide protein synthesis inhibition counterscreen; max response, %; 300,000 tested, 12% active; in the data active = max response mostly above about 13%, no sharp cut-off; inactive = mostly below about 14%; note: read at 38.3 µM for the half of the compounds with a filed dose; 0% is about no effect
Shiga inhibitor – A qHTS for Small Molecule Inhibitors of Shiga Toxin. Vero cells, Shiga toxin protein synthesis inhibition reporter. inhibition, % at 38.7 µM. 290,000 tested, 9.2% active; in the data active = inhibition mostly above about 28%, no sharp cut-off; inactive = mostly below about 43%; note: 0% is about no effect
Pf growth 96h – Primary qHTS for delayed death inhibitors of the malarial parasite plastid, 96 hour incubation. Potency, µM (highest dose often 28.7 µM), for inactives: at the top dose activity change, negative = inhibition, most hits filed as inhibitors. 320,000 tested, 6.9% active. P. falciparum luciferase reporter growth, 96 h. AID 504834, 2011; note: potency is the fitted concentration of half-maximal effect; % is set by controls: 0 for no effect and ±100 for the full control effect
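Two parasite generations (96 h, 37 C, 5% CO2) of compound exposure in infected erythrocytes (0.05% parasitemia, 2% hematocrit). Luciferase-reporter P. falciparum; decreased luminescence indicates inhibited growth, aimed at apicoplast-acting delayed death.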
Pf growth 48h – Primary qHTS for delayed death inhibitors of the malarial parasite plastid, 48 hour incubation. P. falciparum luciferase growth in erythrocytes, 48 h. Potency, µM (highest dose often 28.7 µM), for the others: at the highest dose activity change, negative = inhibition, most hits filed as inhibitors. 310,000 tested, 5.9% active. AID 504832, 2011; note: potency is the fitted concentration of half-maximal effect; % is set by controls: 0 for no effect and ±100 for the full control effect
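In quantitative HTS format, infected erythrocytes bearing luciferase-reporter parasites were treated for a single generation at 37 C. Luminescence after adding detection reagent served as the growth measure.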
SARS PLpro yeast – qHTS of Yeast-based Assay for SARS-CoV PLP. S. cerevisiae expressing SARS-CoV PLpro, growth rescue. Potency, µM (top dose mostly 32.9 µM), for inactives: top-dose activity, positive = growth rescue, usual class: activators. 330,000 tested, 0.19% active. AID 485353, 2010; calls by dose curve; note: potency is the fitted concentration of half-maximal effect; 0% is about no effect; nearly all actives have a fitted effect of over 55% in size
AMA1 RON2 block – qHTS for Inhibitors of AMA1-RON; Towards Development of Antimalarial Drug Lead: Primary Screen; Plasmodium falciparum AMA1 (3D7) - RON2 peptide interaction; AlphaScreen AMA1-biotinylated RON2 peptide binding; Potency, µM (series often up to 58.2 µM), for the others: at the highest dose activity change, negative = inhibition, hits mostly inhibitors; 360,000 tested, 0.2% active;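 note: potency is the fitted concentration of half-maximal effect; 0% = vehicle wells and -100% = peptide control; nearly all actives have a fitted effect of over 45% in size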
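AMA1 (3D7) with his tag at 25 nM final met compounds first, then biotinylated RON2 peptide at 25 nM; detection used donor plus acceptor beads, 10 µg/mL apiece, read by AlphaScreen after 30 min at room temperature.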
* = called active by the depositor; ? = inconclusive; / = not tested or not shown. In the library only some 19% were active in any assay of this set; here they are far more common. Unless noted, calls come from the whole dose curve; as a rule, active = well fitted curve in the direction sought with a large enough effect; inconclusive = small, poorly fitted or top-dose-only effect, or another doubt; inactive = no such curve, though single readings can be large; an effect the other way counts as inactive or inconclusive.

SMILES | Cycloheximide cs | Shiga inhibitor | Pf growth 96h | Pf growth 48h | SARS PLpro yeast | AMA1 RON2 block
O=C(NCCCCc1ccccc1)c1cccc(Br)c1 | 15* | 68 | 0% | 14% | -3% | 2%
COC(=O)c1c(NC(=O)C2CC2)sc(C(=O)Nc2ccccc2)c1C | 25* | 52* | -1% | 22% | 0% | -4%
CN(C)CCCN=Cc1c(O)n(Cc2ccc3c(c2)OCO3)c(=O)c2ccccc12 | -1 | -13 | ? | -6% | 1% | /
c1ccc(-c2nnc(SCc3cn4ccsc4n3)o2)cc1 | 30* | 93* | 0% | -77% | 5% | -12%
O=C(Cn1c(=O)n(Cc2ccco2)c(=O)c2c3c(sc21)CCCCC3)c1ccccc1 | 12 | 57* | 0% | -11% | 0% | -15%
CCCS(=O)(=O)c1c(S(=O)(=O)CCC)c2cc(-c3ccncc3)ccn2c1C(=O)OC | -1 | 6 | -18% | ? | 0% | 4%
COc1ccc(Nc2c3c(nc4ccccc24)CCC3)cc1 | -3 | -5 | -28% | ? | -2% | 4%
COc1ccccc1N(C(C)=O)c1nc(C)cc(C)c1C#N | -3 | 2 | 9.3µM* | -19% | 11% | -4%
O=C(CSc1nnc(-c2ccccn2)o1)Nc1ccc(F)cc1 | 10 | 24* | 13% | 180% | 0% | -48%
CS(=O)(=O)N1CCC(Oc2ccccc2C(=O)NC2CCOC2)CC1 (stereo not drawn) | 2 | 9 | 0% | -2% | 1% | 9%
Cc1ccc(-c2nn(-c3ccccc3)cc2C(N)=O)o1 | 12 | -4 | 19% | 0% | -2% | -2%
CCOC(=O)c1sc(NC(=O)C2CC(=O)N(c3ccc(C)cc3)C2)nc1C (stereo not drawn) | -6 | -4 | 53% | 9% | 1% | -2%
Cc1ccc(S(=O)(=O)N2CCOC23CCN(C(=O)C(=O)NCc2ccccc2)CC3)cc1 | / | / | ? | -26% | -2% | 2%
CCOC(=O)/C(C)=N/Nc1nc(-c2ccc(NC(C)=O)cc2)cs1 | 18* | 17 | 10µM* | ? | 1% | 57%
CCCCCCCCNS(=O)(=O)CCNC1CC1 | / | / | / | / | / | 0%
Cc1[nH]c2ccccc2c1/C=C(\C#N)C(=O)NCC1CCCO1 (stereo not drawn) | 18* | 16 | 22% | -10% | 0% | -1%
O=C(O)CCCC(=O)OCCCCc1cccs1 | -7 | -17 | 5.2µM* | 18% | 1% | 8%
Cc1c(C=NNc2ccccc2)[nH]c(=O)[nH]c1=O | / | / | / | / | / | -7%
COc1ccc(-c2nn(-c3ccccc3)cc2/C=C/C(=O)NCCCn2ccnc2)cc1OC | -6 | -5 | 10µM* | 12µM* | 0% | -16%
CN(C)CCCN(C(=O)c1ccco1)c1nc2ccc(Cl)cc2s1 | -5 | 19 | -16% | 0% | -1% | -26%
CCOC(=O)N/N=C/c1c(F)c(F)c(F)c(F)c1F | -1 | 12 | ? | -15% | 1% | 8%
CCn1c(SCC(=O)N2CCN(c3ccc(F)cc3)CC2)nnc1-c1ccncc1 | 7 | 42 | ? | 12% | 2% | 11%
O=C(NC1CCCC1)c1cc(-c2cccc(Cl)c2)on1 | 37* | 131* | ? | 79% | -8% | 7%
COC(=O)C1CCN(c2cc(=O)n(-c3ccccc3Cl)c(=O)[nH]2)CC1 | 3 | 26 | 19% | 6.6µM* | 5% | -6%
CCCOc1ccc(-c2nc(-c3ccc(N)cc3)cs2)cc1 | 68* | 62* | 93% | 49% | 0% | /
SMILES | Cycloheximide cs | Shiga inhibitor | Pf growth 96h | Pf growth 48h | SARS PLpro yeast | AMA1 RON2 block
Cc1ccc(-n2c(C)cc(/C=C3\SC(=O)NC3=O)c2C)cc1 | 32* | 83* | 32% | 107% | -4% | 0%
Cc1cc(NC(=O)NC(=O)c2ccccc2)no1 | 20* | 38* | ? | 178% | -7% | 0%
COC(=O)c1cccc(CN2C(=O)C(C)Sc3ccc(C(C)=O)cc32)c1 (stereo not drawn) | / | / | / | / | / | -14%
N/C(=N\OC(=O)COc1ccc(Br)cc1)c1cccc([N+](=O)[O-])c1 | 5 | -9 | 13% | 11% | 2% | -10%
Cc1ccc(C)c(-c2cc(C(=O)N/N=C/c3cccnc3)c3ccccc3n2)c1 | -2 | -24 | 4.7µM* | ? | -2% | 16%
C=CCN1c2ccccc2[C@]23C[C@@H](C(=O)OC)N(C(=O)c4cccs4)C2=NC(C(=O)OC)=C(C(=O)OC)[C@H]13 | -6 | -6 | ? | -7% | 1% | -3%
O=C(NNC(=O)C1CCN(Cc2ccc(Cl)c(Cl)c2)CC1)c1cccs1 | -3 | 10 | ? | 25% | 1% | 33%
CCOC(=O)c1c(C)[nH]c(C(=O)COC(=O)c2ccc([N+](=O)[O-])o2)c1C | / | / | / | / | -11% | 2%
Cc1nnc(SC(C)C(=O)Nc2ccc(S(=O)(=O)N3CCCCCC3)cc2)s1 (stereo not drawn) | -3 | -14 | / | 12µM* | -4% | 4%
CC(=O)OCC1OC(OC2C[C@]3(C)C(CC(O)C4C([C@](C)(CCC=C(C)C)OC5OC(CO)C(O)C(O)C5O)CC[C@]43C)[C@@]3(C)CCC(O)C(C)(C)C23)C(O[C@@H]2OC(C)C(O)C(O)C2O)C(O)C1O (stereo partly drawn) | / | / | / | / | / | 20%
COc1ccccc1C(=O)Nc1cccc(C(=O)c2ccccc2)c1 | 13* | 20 | 44% | -11% | -8% | 6%
CCc1ccc2oc(C(=O)Nc3ccc(S(N)(=O)=O)cc3)c(C)c2c1 | -7 | -10 | 44% | 36% | -1% | 8%
COc1ccccc1C(=O)Oc1ccc(C(C)C)cc1 | 35* | 84* | 35% | / | -16% | 14%
CC1CCN(C(=O)CSc2nnc(-c3cccs3)o2)CC1 | 45* | 63* | ? | 19% | -1% | -16%
Cc1ccc(NC(=O)c2ccc(OC(F)(F)F)cc2)cc1S(=O)(=O)N(C)C | 12* | 8 | ? | -29% | -21% | -9%
COc1ccc(/C=C\C(=O)c2c(O)ccc3c(C)cc(=O)oc23)cc1OC | -5 | -7 | / | 9.3µM* | 3% | -18%
CN(C(=O)COC(=O)c1cccnc1Nc1ccccc1F)C1CCS(=O)(=O)C1 (stereo not drawn) | 28* | 65* | 91% | 76% | 4% | 4%
COc1ccc([C@@H]2[C@@H]3C(=O)N(C(C)(C)C)C(=O)[C@@H]3[C@]3(Cc4ccc(Cl)cc4)C(=O)N(c4cccc(Br)c4)C(=O)N23)cc1 | -3 | 1 | ? | ? | 6% | -4%
COc1ccc(CCC(=O)N2CCCc3ccccc32)cc1 | 16 | -21 | 17% | 13% | -3% | -2%
CCOC(=O)N=Nc1c(O)n(CC(=O)OC)c2ccccc12 | 3 | -2 | 16% | 24% | -2% | -6%
CCOc1ccc(/C=N/Nc2cc(=O)n(C)c(=O)n2C)cc1 | -3 | -8 | 29% | -2% | 26% | 18%
Cc1cccc(NCc2nc(-c3ccccc3)no2)c1 | 36* | 41 | 5% | / | -16% | 11%
CCOC(=O)c1c(NC(=O)C(C)OC(=O)c2ccc(NC(=O)CC#N)cc2)sc2c1CCCC2 (stereo not drawn) | / | / | ? | ? | -7% | -1%
Cc1cc(N2CCN(S(=O)(=O)c3ccc(Cl)c(Cl)c3)CC2)c2ccccc2n1 | 0 | 5 | 1% | 12µM* | -1% | -4%
